Assay results reported in PubChem BioAssay (Tox21).
Where “and” joins values, the source holds several entries; their conditions need not be identical. Equal values may be shown once. Inconclusive results are not listed. Where a call stands in place of a potency, no number is given. More than one record can exist for a structure, and the calls need not agree. Calls of active or inactive are those of the source. Unless noted, the call rests on the fitted dose curve; in most records, active means well fitted curve in the direction sought with a large enough effect in the repeat runs; inconclusive means weak or mixed curves; inactive means no such curve, though single readings can be large; an effect the other way counts as inactive or inconclusive.

Key:
[1] = qHTS RealTime-Glo MT Cell Viability Assay in HEK293 cells - 0 hour (AID 1224880); further: top concentration of the series differs between compounds; nearly all actives have a fitted effect of over 45% in size
Method in brief: (§1)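 Viable HEK293 cells reduce a cell-permeant prosubstrate; the product diffuses out and is consumed by NanoLuc in the medium to give light. Compounds went in after a 5 h incubation and plates were read over the treatment course.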

[2] = A CellTox Green Cytotoxicity Assay to monitor cytotoxicity in HEK293 cells - 32 hour (AID 1224881); further: nearly all actives have a fitted effect of over 40% in size
Method in brief: (§2)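 Fluorescence intensity, read at 0, 8, 16, 24, 32 and 40 h of compound treatment, reflected dye binding to DNA of dead HEK293 cells; compounds (23 nL, DMSO) were added 5 h after plating cells with reagent.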

[3] = A CellTox Green Cytotoxicity Assay to monitor cytotoxicity in HepG2 cells - 0 hour (AID 1224882); further: nearly all actives have a fitted effect of over 35% in size
Method in brief: (§3)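 Using 1536-well format, dye-containing HepG2 suspension was seeded, allowed 5 h at 37 C/5% CO2, dosed by pintool with compounds, positive and negative controls, and imaged for fluorescence across 40 h.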

[4] = A CellTox Green Cytotoxicity Assay to monitor cytotoxicity in HepG2 cells - 32 hour (AID 1224883); further: nearly all actives have a fitted effect of over 50% in size
Method in brief: as §3

[5] = A CellTox Green Cytotoxicity Assay to monitor cytotoxicity in HEK293 cells - 8 hour (AID 1224884); further: nearly all actives have a fitted effect of over 35% in size
Method in brief: as §2

[6] = qHTS RealTime-Glo MT Cell Viability Assay in HepG2 cells - 16 hour (AID 1224885); further: nearly all actives have a fitted effect of over 50% in size
Method in brief: (§4)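 HepG2 suspension premixed with RealTime-Glo reagents is plated at 600 cells per well and left 5 h at 37 C/5% CO2. Compounds in DMSO then go in, and bioluminescence reflecting viable cell number is recorded over 40 h.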

[7] = qHTS RealTime-Glo MT Cell Viability Assay in HEK293 cells - 24 hour (AID 1224886); further: top concentration of the series differs between compounds; nearly all actives have a fitted effect of over 50% in size
Method in brief: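 Reads taken at 0, 8, 16, 24, 32 and 40 h from the same wells. HEK293 cells (600/well) carried RealTime-Glo reagents from seeding, with compound added after a 5 h settle at 37 C.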

[8] = qHTS RealTime-Glo MT Cell Viability Assay in HEK293 cells - 8 hour (AID 1224887); further: top concentration of the series differs between compounds; nearly all actives have a fitted effect of over 50% in size
Method in brief: as §1

[9] = A CellTox Green Cytotoxicity Assay to monitor cytotoxicity in HEK293 cells - 16 hour (AID 1224888); further: nearly all actives have a fitted effect of over 35% in size
Method in brief: as §2

[10] = A CellTox Green Cytotoxicity Assay to monitor cytotoxicity in HepG2 cells - 8 hour (AID 1224890); further: nearly all actives have a fitted effect of over 45% in size
Method in brief: as §3

[11] = qHTS assay to identify small molecule antagonists of the estrogen receptor alpha (ER-alpha) signaling pathway using the BG1 cell line in the presence of 0.1 nM 17-beta-estradiol - cell viability counter screen (AID 1259241); further: nearly all actives have a fitted effect of over 40% in size
Method in brief: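 VM7Luc4E2 cells (endogenous full-length ER-alpha, 4xERE-luciferase), cultured 5 days in charcoal-stripped serum, exposed to compounds with 0.1 nM 17beta-estradiol (final) for 22 hr at 37C. Viability read in same wells as live-cell protease fluorescence after 30 min.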

[12] = qHTS assay to identify small molecule antagonists of the androgen receptor (AR) signaling pathway using the MDA cell line in the presence of 0.5 nM R1881 - cell viability counter screen (AID 1259242); further: nearly all actives have a fitted effect of over 45% in size
Method in brief: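 Viability of MDA-kb2 cells was multiplexed with the luciferase AR readout; after 16 hr with compounds and R1881 at 0.5 nM final, CellTiter-Fluor fluorescence was recorded.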

[13] = molecular target: Estrogen receptor (Homo sapiens) (UniProt P03372); assay: qHTS assay to identify small molecule antagonists of the estrogen receptor alpha (ER-alpha) signaling pathway using the BG1 cell line in the presence of 0.1 nM 17-beta-estradiol (AID 1259244); further: nearly all actives have a fitted effect of over 50% in size
Estrogen receptor (Homo sapiens), sequence (P03372 whole entry, looked up): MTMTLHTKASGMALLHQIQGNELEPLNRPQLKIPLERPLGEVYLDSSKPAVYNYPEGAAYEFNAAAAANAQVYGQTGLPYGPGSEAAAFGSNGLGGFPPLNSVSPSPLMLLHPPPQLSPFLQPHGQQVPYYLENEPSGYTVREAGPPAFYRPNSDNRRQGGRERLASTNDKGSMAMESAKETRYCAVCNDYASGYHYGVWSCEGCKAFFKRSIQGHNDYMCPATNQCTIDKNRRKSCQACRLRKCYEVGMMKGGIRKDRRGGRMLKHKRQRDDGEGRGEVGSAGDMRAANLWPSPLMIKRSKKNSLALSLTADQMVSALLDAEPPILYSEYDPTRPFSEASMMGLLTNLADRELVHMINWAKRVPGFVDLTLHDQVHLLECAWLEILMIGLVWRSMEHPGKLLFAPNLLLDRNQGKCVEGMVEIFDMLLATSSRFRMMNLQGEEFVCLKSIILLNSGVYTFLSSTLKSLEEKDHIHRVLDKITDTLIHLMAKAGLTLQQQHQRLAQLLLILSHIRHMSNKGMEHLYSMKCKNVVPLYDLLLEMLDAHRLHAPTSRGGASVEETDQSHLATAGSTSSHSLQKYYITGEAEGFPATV
Method in brief: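 Estradiol at 0.1 nM (final) stimulates the endogenous ER-alpha of VM7Luc4E2 cells carrying an ERE-driven luciferase; compounds are co-incubated 22 h at 37C and luciferase output quantified by luminescence.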

[14] = qHTS assay to identify small molecule HDAC inhibitors (AID 1259364); further: potency means the concentration at half of the fitted maximal effect;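 further: wild-type HCT-116 cells with endogenous class I/II HDAC activity; nearly all actives have a fitted effect of over 45% in size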
Method in brief: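 Read-out: luminescence of HDAC-Glo I/II reagent, 30 min RT, reflecting class I/II deacetylase activity in whole HCT-116 cells pre-exposed 2 h to DMSO-dissolved compounds.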

[15] = qHTS assay to identify small molecule HDAC inhibitors - cell viability counter screen (AID 1259365)
Method in brief: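 Wild-type HCT-116 cells, 1,500/well, cultured overnight, then compound-treated 2 h at 37 C. Viability measured as ATP luminescence with CellTiter-Glo after 30 min at room temperature.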

[16] = qHTS assay to identify small molecule agonists of the sonic hedgehog signaling (Shh) pathway - cell viability counter screen (AID 1259366); further: nearly all actives have a fitted effect of over 50% in size
Method in brief: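 NIH/3T3-derived Gli1-Luc reporter cells, 2,000 per well, received compound after 4 h and were treated about 23 h at 37C. Viability measured in the same wells by CellTiter-Fluor fluorescence after 1 h.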

[17] = qHTS RealTime-Glo MT Cell Viability Assay in HepG2 cells - 0 hour (AID 1224889); further: nearly all actives have a fitted effect of over 50% in size
Method in brief: as §4

[18] = qHTS assay to identify small molecule phospholipidosis (PLD) inducers (AID 1259344; active means well fitted curve in the direction sought with a large enough effect; an effect the other way counts as inactive or inconclusive)
Method in brief: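 HepG2 cells, 900/well, treated with compound plus LipidTOX Red for 24 h at 37 C; amiodarone positive and DMSO negative controls. Fixed with paraformaldehyde/Hoechst, then high-content imaging scored LipidTOX pit count and integrated intensity per well and per cell.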

[19] = qHTS assay to identify small molecule antagonists of the sonic hedgehog signaling (Shh) pathway - cell viability counter screen (AID 1259367); further: nearly all actives have a fitted effect of over 55% in size; further: potency means the concentration at half of the fitted maximal effect
Method in brief: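 NIH/3T3-derived Gli1-Luc reporter cells, 2,000/well, plated 4 hr before compound addition, then stimulated with conditioned medium for 24 hr at 37C. Viability measured in the same wells by CellTiter-Fluor fluorescence, reagent added at 23 hr for 1 hr.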

[20] = molecular target: Androgen receptor (Homo sapiens) (UniProt P10275); assay: qHTS assay to identify small molecule antagonists of the androgen receptor (AR) signaling pathway using the MDA cell line in the presence of 0.5 nM R1881 (AID 1259243); further: nearly all actives have a fitted effect of over 50% in size
Androgen receptor (Homo sapiens), sequence (P10275 whole entry, looked up): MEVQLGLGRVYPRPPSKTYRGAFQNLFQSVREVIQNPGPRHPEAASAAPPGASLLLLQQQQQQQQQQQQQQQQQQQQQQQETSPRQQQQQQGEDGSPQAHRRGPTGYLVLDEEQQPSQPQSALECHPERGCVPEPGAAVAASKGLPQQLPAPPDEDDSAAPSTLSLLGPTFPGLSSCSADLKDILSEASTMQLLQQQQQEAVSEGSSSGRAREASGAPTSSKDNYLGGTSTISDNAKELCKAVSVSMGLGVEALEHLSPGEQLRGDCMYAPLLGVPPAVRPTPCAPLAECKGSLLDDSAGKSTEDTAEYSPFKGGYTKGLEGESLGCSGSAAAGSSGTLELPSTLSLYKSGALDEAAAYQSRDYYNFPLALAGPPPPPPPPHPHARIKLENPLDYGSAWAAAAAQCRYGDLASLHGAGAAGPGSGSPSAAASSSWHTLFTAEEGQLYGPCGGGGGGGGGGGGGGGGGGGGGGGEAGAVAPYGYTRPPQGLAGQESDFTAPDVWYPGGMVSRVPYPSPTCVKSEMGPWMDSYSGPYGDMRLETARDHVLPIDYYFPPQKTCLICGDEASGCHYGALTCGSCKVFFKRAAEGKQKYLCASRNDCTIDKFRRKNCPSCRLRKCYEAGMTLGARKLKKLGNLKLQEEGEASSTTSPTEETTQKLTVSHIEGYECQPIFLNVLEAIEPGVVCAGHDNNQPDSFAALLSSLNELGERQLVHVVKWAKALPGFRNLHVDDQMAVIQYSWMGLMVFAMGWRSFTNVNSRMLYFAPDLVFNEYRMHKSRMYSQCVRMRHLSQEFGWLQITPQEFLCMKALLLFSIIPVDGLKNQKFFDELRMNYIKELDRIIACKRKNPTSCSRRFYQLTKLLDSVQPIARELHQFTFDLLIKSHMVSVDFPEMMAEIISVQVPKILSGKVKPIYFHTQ
Method in brief: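 Reporter cells cultured without CO2 receive test chemicals, then 0.5 nM R1881 final; after 16 hr at 37C, ONE-Glo is added and light output recorded.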

Structure (SMILES)	Potency [1]	Potency [2]	Potency [3]	Potency [4]	Potency [5]	Potency [6]	Potency [7]	Potency [8]	Potency [9]	Potency [10]	Potency [11]	Potency [12]	Potency [13]	Potency [14]	outcome [15]	Potency [16]	Potency [17]	outcome [18]	Potency [19]	outcome [20]
O=[N+]([O-])c1cccc(Cl)c1	inactive	inactive	inactive	inactive	inactive	inactive	inactive	inactive	inactive	inactive	inactive	inactive	inactive	inactive	inactive	inactive	–	–	–	–
OC[C@@H](O)[C@H](O)[C@H](O)[C@@H](O)CO	inactive	inactive	inactive	–	inactive	inactive	inactive	inactive	inactive	inactive	inactive	inactive	inactive	inactive	inactive	–	inactive	inactive	inactive	–
O=C(O)c1cc(-c2ccccc2)nc2ccccc12	inactive	inactive	inactive	–	inactive	inactive	inactive	inactive	inactive	inactive	inactive	inactive	–	–	inactive	inactive	inactive	inactive	inactive	inactive
Clc1ccc(Cl)c(Cl)c1Cl	inactive	inactive	inactive	inactive	inactive	inactive	inactive	inactive	inactive	inactive	inactive	inactive	–	inactive	inactive	–	inactive	–	inactive	–
O=S(=O)(Oc1ccc(Cl)cc1Cl)c1ccccc1	inactive	inactive	inactive	inactive	inactive	inactive	inactive	inactive	inactive	inactive	inactive	–	inactive	inactive	inactive	inactive	inactive	–	inactive	–
C=C(C)C(=O)OCCCCCC	inactive	inactive	inactive	inactive	inactive	inactive	inactive	inactive	inactive	inactive	inactive	inactive	inactive	inactive	inactive	–	inactive	–	inactive	–
CC(C)Cc1ccccc1	inactive	inactive	inactive	inactive	inactive	inactive	inactive	inactive	inactive	inactive	inactive	inactive	inactive	inactive	inactive	inactive	inactive	–	inactive	–
Oc1ccc2ccccc2c1	inactive	inactive	–	inactive	inactive	inactive	inactive	inactive	inactive	inactive	inactive	–	–	inactive	inactive	inactive	inactive	–	–	–
O=C1O[C@H](CO)[C@@H](O)[C@H](O)[C@H]1O	inactive	inactive	inactive	–	inactive	inactive	inactive	inactive	inactive	inactive	inactive	inactive	inactive	inactive	inactive	inactive	–	inactive	inactive	–
O=S(=O)(O)c1cc(S(=O)(=O)O)c2c(N=Nc3ccccc3)c(O)ccc2c1	inactive	inactive	–	–	inactive	inactive	inactive	inactive	inactive	inactive	–	–	inactive	inactive	inactive	–	inactive	–	–	–
OC[C@@H](O)[C@@H](O)[C@H](O)[C@@H](O)CO	inactive	inactive	–	inactive	inactive	inactive	inactive	inactive	inactive	inactive	inactive	–	inactive	inactive	inactive	–	–	–	inactive	–
Cc1cc(O)c2c(c1)C(=O)c1cc(O)cc(O)c1C2=O	inactive	inactive	–	inactive	inactive	inactive	–	inactive	inactive	inactive	–	–	inactive	5.32 µM (active) and 1.93 µM (active)	inactive	inactive	inactive	–	inactive and 54.5 µM (active)	–
OCC#CCO	inactive	inactive	–	inactive	inactive	inactive	inactive	inactive	inactive	inactive	inactive	inactive	–	inactive	inactive	inactive	inactive	–	–	–
OC1CCCC1	inactive	inactive	inactive	–	inactive	inactive	inactive	inactive	inactive	inactive	inactive	–	inactive	inactive	inactive	inactive	–	–	inactive	–
Cc1cc(=O)[nH]c(C(C)C)n1	inactive	inactive	–	inactive	inactive	inactive	inactive	inactive	inactive	inactive	inactive	–	inactive	inactive	inactive	inactive	inactive	–	–	inactive
CC1=C(/C=C/C(C)=C/C=C/C(C)=C/CO)C(C)(C)CCC1	inactive	inactive	–	inactive	inactive	inactive	inactive	inactive	inactive	inactive	inactive	inactive	inactive	inactive	inactive	inactive	inactive	inactive	inactive	–
